Results from PubChem BioAssay (NCI).
This is part of a sample that, as a whole, favours compounds with a hit. Of some 83,000 tested, about 20% had one in any assay.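 Compound tested at a single concentration for 48 hours in 96-well plates; a percent growth value below 10 was scored as active.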 Unmarked numbers belong to inactive results. Active and inactive are the calls of the source.

test system: MCF7 breast; experiment: NCI-60 one-dose screen, 48 h (100 = growth as untreated, 0 = no growth, -100 = all killed); conditions: 10 µM

| Structure (SMILES) | growth |
| --- | --- |
| COc1ccc2nc(Cl)c(Cn3nnc(Cc4ccccc4)n3)cc2c1 | 27.9% |
| C=C/C(C)=C/C[C@]1(C)[C@H](C)[C@@H](OC(=O)CCC)[C@H](O)[C@@]23C(=C[C@H](OC)C[C@@H]12)[C@@H](OC(=O)CCC)O[C@H]3OC(C)=O | 9.34% (active) |
| COc1ccc(-c2cc(-c3cc(OC)ccc3OC)nc(N)c2C#N)cc1 | 38.9% |
| COc1ccc(-c2nn(-c3cccc(Cl)c3)cc2-c2cc(-c3ccccc3)nc(N)n2)cc1 | 12.9% |
| COc1ccccc1-n1c(-c2sc(NC(C)=O)nc2C)n[nH]c1=S | 97.5% |
| COc1cc2c3c(n(C4CCN(C)CC4)c(=O)c2cc1OC)-c1cc2c(cc1C3=O)OCO2 | 24.8% |
| COc1cc(-c2ccc[nH]2)[nH]c1/C=C1\N=C(C)C(C(=O)NC(C)C)=C1C | 7.83% (active) |
| COc1ccc(-c2nn(-c3cccc(Cl)c3)cc2C=C(C#N)C#N)cc1 | -11.6% (active) |
| Fc1ccc2[nH]cc(-c3nc(-c4ccsc4)cs3)c2c1 | 65.9% |
| CCn1c2ccc(O)cc2c2c(C)c3c[n+](C)ccc3c(C)c21 | 16.7% |
| CC[C@H]1OC(=O)[C@H](C)[C@@H](O[C@H]2C[C@@](C)(OC)[C@@H](O)[C@H](C)O2)[C@H](C)[C@@H](O[C@@H]2O[C@H](C)C[C@H](N(C)C)[C@H]2O)[C@](C)(OC)C/C(C)=C2/O[C@@]1(C)C=C2C | -8.4% (active) |
| N#Cc1c(-c2ccc(Cl)cc2)cc(-c2cc(O)ccc2O)nc1N | 4.41% (active) |
